High-throughput results (PubChem)
uPA surface inh = inhibitors of cell surface uPA generation; 0.31% of 330,000 active; cell surface uPA generation assay, qHTS; Potency, µM (series often up to 38.3 µM), inactives show top-dose activity change, negative = inhibition, most hits filed as inhibitors; active means well fitted inhibition curve with a large enough effect; inconclusive means small, poorly fitted or top-dose-only effect; inactive means no such curve, though single readings can be large or run the other way; tested in mouse RAW 264.7 cells; further: on the % scale 0 is the no-effect control and ±100 the full control effect; nearly all actives have a fitted effect of over 55% in size
SMN2 splice enh = SMN2 splice variant enhancement; Potency, µM (series often up to 46.1 µM), without a hit: top-dose activity change, positive = activation, hits mostly activators; 2.8% of 210,000 active; HEK293 SMN2-luciferase splicing reporter, luminescence, 30-36 h; AID 1458; further: % of control where 0% means no effect; nearly all actives have a fitted effect of over 55% in size
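HEK293 cells carry an SMN2 minigene-luciferase reporter in which exon 7 inclusion puts luciferase in frame. Cells were seeded at 2000 cells/well, attached for 10-12 hours, then exposed to compounds for 30-36 hours at 37C before ONE-Glo luminescence.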
NPC1 prom act = activators of NPC1 promoter; Huh7 NPC1 promoter luciferase reporter, 24 h; Potency, µM (titrated, usually from 9.22 µM), for the others: at the highest dose activation, most hits filed as activators; 2.4% of 320,000 active; AID 485313; further: % of control where 0% means no effect; nearly all actives have a fitted effect of over 60% in size
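Luminescence from an NPC1 promoter-driven luciferase reporter in stably transfected Huh7 cells was measured after 24 h compound treatment at 37 °C, followed by 10 min ambient incubation with luciferase detection reagent.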
Rab9 promoter act = activates the Rab9 promoter; Huh7 Rab9 promoter-luciferase reporter, luminescence, 24 h; Potency, µM (series often up to 9.22 µM), inactives show at the highest dose activation, negative = inhibition, hits mostly activators; 2.8% of 320,000 active; AID 485297; further: % of control where 0% means no effect; nearly all actives have a fitted effect of over 60% in size
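Huh7 cells stably carrying a Rab9 promoter-luciferase reporter, 1500 cells per well in OP-MEM I with 10% FBS, treated with compound 24 hours at 37C. Luciferase activity read by luminescence after 10 minutes with Amplite reagent.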
FLuc modulator = counter-screen for miR-21 project: firefly luciferase inhibitors or activators. P08659. purified FLuc, Km substrates, luminescence inhibition. Potency, µM (highest dose often 57.5 µM), without a hit: top-dose activity change, negative = inhibition, hits mostly inhibitors. 6.9% of 360,000 active. AID 588342;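 further: plate controls were vehicle for no effect and reference inhibitor for full effect; nearly all actives have a fitted effect of over 55% in size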
Target sequence (P08659 whole entry, looked up): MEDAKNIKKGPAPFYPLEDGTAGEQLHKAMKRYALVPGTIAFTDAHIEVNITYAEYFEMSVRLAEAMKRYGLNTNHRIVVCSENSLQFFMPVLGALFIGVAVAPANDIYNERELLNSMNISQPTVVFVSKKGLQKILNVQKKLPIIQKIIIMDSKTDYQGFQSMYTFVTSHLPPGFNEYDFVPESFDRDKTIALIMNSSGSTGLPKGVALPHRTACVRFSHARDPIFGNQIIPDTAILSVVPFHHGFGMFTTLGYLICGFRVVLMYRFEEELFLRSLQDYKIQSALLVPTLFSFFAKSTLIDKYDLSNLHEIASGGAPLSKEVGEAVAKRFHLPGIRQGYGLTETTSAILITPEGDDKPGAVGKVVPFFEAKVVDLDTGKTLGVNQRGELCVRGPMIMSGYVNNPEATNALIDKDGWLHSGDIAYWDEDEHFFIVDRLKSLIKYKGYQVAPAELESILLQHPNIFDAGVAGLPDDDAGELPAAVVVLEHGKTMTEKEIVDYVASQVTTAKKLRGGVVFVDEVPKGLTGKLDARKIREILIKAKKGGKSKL
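Purified P. pyralis luciferase (10nM final) with 10uM D-luciferin and 10uM ATP (Km levels) in 50mM Tris acetate pH 7.5, 10mM Mg acetate, 0.01% Tween-20, 0.05% BSA; qHTS 6-point titration, ~60 µM downward; luminescence read.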
ELG1 genotoxic = genotoxicity induction in ELG1-luciferase HEK293T cells | 1.3% of 330,000 active | Potency, µM (doses to about 46 µM), without a hit: at the top dose activity change, positive = activation, most hits filed as activators | AID 504466 | HEK293T ELG1-luciferase reporter, luminescence, 16 h; further: % of control where 0% means no effect; nearly all actives have a fitted effect of over 60% in size
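Screening used a luciferase reporter fused to human ELG1 in HEK293T cells. Luminescence was read on a CCD plate imager after 16 hr exposure and 30 min ONE-Glo incubation.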
Numbers without * were called inactive; ? = inconclusive; . = not tested or not shown; [ ] = dose if it differs, or a comment. Most compounds without a hit are left out; they make up all but 7.3% or so of the library. Unless noted, the call rests on the fitted dose curve; in most records, active means well fitted curve in the direction sought with a large enough effect; inconclusive means small, poorly fitted or top-dose-only effect, or another doubt; inactive means no such curve, though single readings can be large; an effect the other way counts as inactive or inconclusive. Potency means the concentration at half of the fitted maximal effect.

SMILES	uPA surface inh	SMN2 splice enh	NPC1 prom act	Rab9 promoter act	FLuc modulator	ELG1 genotoxic
O=C(O)c1ccccc1NN=C1CCCCC1	-8.1%	.	?	?	10.7µM*	?
Oc1ccc(/C=N/NC(=S)Nc2cccnc2)cc1	3.98µM*	.	3.16µM*	?	6.75µM*	?
COCCCNC(=O)c1ccc(Cn2c(SCc3ccc(F)cc3)nc3cccnc32)cc1	.	.	.	.	3.38µM*	.
CCC(C(=O)OCc1cc(=O)n2nc(C)sc2n1)c1ccccc1 (configuration not stated)	.	.	.	.	-5.4%	.
Fc1ccc(-c2ccc(CNCc3ccccn3)o2)cc1	3.9%	.	27.3%	5.1%	23.9µM*	?
Cn1c(C(=O)NCc2ccccc2)cc2oc3ccccc3c21	5.5%	31.6µM*	17.1%	?	13.5µM*	7.0%
COc1ccc(NC(=O)c2cc3ccccc3o2)cn1	-11.4%	.	2.82µM*	2.51µM*	13.5µM*	?
Oc1ccc(/C=N/NC(=S)N/N=C/c2ccc(O)cc2)cc1	-6.5%	?	21.3%	26.1%	0.19µM*	?
c1csc(-c2nc3c4ccccc4c4ccccc4c3[nH]2)c1	-15.4%	-10.0%	-3.8%	-7.0%	15.1µM*	-12.7%
COc1cc2c(cc1O)[C@@H](c1cc(O)c(O)c(OC)c1)[C@@](O)(C(=O)O)[C@@H](CO)[C@@H]2O	.	-5.7%[9.22 µM]	.	.	.	.
COCCn1c(C)cc(C(=O)COC(=O)Cc2n[nH]c(=O)c3ccccc23)c1C	-3.0%	.	25.9%	?	23.9µM*	9.1%
O=C(C=Cc1cccc(O)c1)c1ccccc1O	-11.1%	.	.	.	.	.
CC(=O)/C=C/c1ccc2ccccc2n1	-13.0%	-34.7%	-27.1%	-4.5%	?	?
CC1CCc2c(cc(-c3ccccc3)n2-c2ccc(C(=O)NC(C)C)cc2)C1 (configuration not stated)	.	.	.	.	-3.0%	.
CCN(CC)c1ccc(/C=N/NC(=S)NC)c(O)c1	?	.	19.1%	1.7%	?	13.6%
COc1ccc(OCc2cc(C(=O)N3CCCC(CO)C3)no2)c2ccccc12 (configuration not stated)	-8.0%	.	3.98µM*	3.98µM*	8.49µM*	?
CC(C1CCCC(=O)C1)[N+](=O)[O-] (configuration not stated)	.	12.5%	.	.	.	.
Cc1ccccc1N1CCN(C2=NC(=O)/C(=C\c3cccs3)S2)CC1	?	?	-0.6%	11.0%	9.53µM*	1.0%
Cc1c(C(=O)NC(=S)NCC(C)C)oc2ccccc12	1.2%	12.6µM*	2.82µM*	?	3.01µM*	?
CCOCc1c(C(=O)OCC(=O)Nc2ccc(C)c(S(=O)(=O)N(C)C)c2)oc2ccccc12	3.3%	-2.3%	-4.8%	-3.0%	-1.8%	-1.1%
Cc1cccn2cc(-c3ccc4c(c3)NC(=O)CO4)nc12	-0.8%	.	25.3%	?	10.7µM*	11.4%
N#CCCNS(=O)(=O)c1ccc(C(=O)OCCCOC(=O)c2ccc(S(=O)(=O)NCCC#N)cc2)cc1	3.6%	.	16.3%	11.4%	1.2µM*	-12.4%
Br/C(=N\Nc1nn[nH]n1)c1ccncc1	.	-10.7%[9.22 µM]	.	.	.	.
CC(=O)Nc1ccc2c(c1)nc1n2CCSC1	16.6%	-28.4%	1.0%	-6.8%	-14.9%	14.2%
COc1ccc(-n2nc(C(=O)NCC(=O)N3CCN(C)CC3)c3ccccc3c2=O)cc1OC	-3.1%	-5.0%	3.0%	0.6%	?	0.7%
SMILES	uPA surface inh	SMN2 splice enh	NPC1 prom act	Rab9 promoter act	FLuc modulator	ELG1 genotoxic
CC(C)C(=O)Nc1cccc(C(=O)Nc2nnc(C(C)C)s2)c1	1.2%	11.2µM*	2.82µM*	1.41µM*	?	?
C/C(=C\c1ccccc1)C(=O)Nc1nccs1	-4.9%	11.2µM*	2.51µM*	3.55µM*	9.53µM*	?
CC(C)(C)SCCNS(=O)(=O)c1ccc(C#N)cc1	-1.4%	.	1.8%	-11.8%	-1.0%	0.2%
C/C(=N\NC(=O)c1cc(C)nc2ccccc12)c1cccs1	-22.5%	.	0.3%	-9.1%	0.2%	-1.7%
Cc1cc(C)c(C#N)c(SCC(=O)Nc2ccccc2C(N)=O)n1	-15.3%	12.6µM*	2µM*	1.26µM*	12µM*	?
COc1ccc(NC(=O)c2[nH]ncc2[N+](=O)[O-])cc1	-2.8%	-19.3%	-25.4%	21.1%	?	15.8%
Cc1oc(C(=O)Nc2ccc(C(=O)O)cc2)cc1COc1ccccc1	3.2%	-0.6%	0.5%	13.3%	10.7µM*	8.5%
Cc1cccc2sc(NNC(=O)c3ccc(S(=O)(=O)N4CCc5ccccc5C4)cc3)nc12	?	-76.9%	-13.4%	-35.1%	0.6%	1.7%
Cc1cc(OCCN2CCOCC2)ccc1[N+](=O)[O-]	1.4%	?	?	?	?	?
COc1ccc(C(=O)O/N=C(\N)c2ccccc2)cc1	-2.4%	.	0.501µM*	1.41µM*	0.213µM*	1.83µM*
O=C(CCn1c(=O)c2sccc2n(Cc2ccccc2F)c1=O)NCc1ccc2c(c1)OCO2	.	2.0%	.	.	1.4%	.
Cc1c(C(=O)Nc2ccc(Br)cc2)cnn1C	0.5%	12.6µM*	?	?	13.5µM*	?
CC(C)CSc1nnc(-c2ccccc2)c(-c2ccccc2)n1	.	-4.6%	.	.	-12.4%	.
CCOC(=O)N1CCC(Nc2ncnc3c2cnn3-c2ccccc2)CC1	.	-35.8%	-2.4%	20.3%	-16.9%	-4.3%
Cc1cs/c(=N/C(=S)Nc2ccccc2)n1C	-0.1%	1.26µM*	1.12µM*	1.58µM*	4.78µM*	2.91µM*
COCCNC(=O)COc1ccc(Br)cc1Cl	-0.6%	-6.7%	22.0%	26.6%	?	?
Cc1ccc(NC(=O)CCN2CCN(CCO)CC2)cc1C	.	6.2%	.	.	-1.0%	.
CCc1ccc2oc(-c3cc(NC(=O)c4cc(OC)c(OC)c(OC)c4)ccc3O)nc2c1	.	-7.2%	.	.	3.79µM*	.
O=C1NC(=S)S/C1=C\c1ccc2ccccc2c1	1.4%	.	29.9%	?	9.53µM*	12.0%
COc1ccc(-c2nsc3c(N4CCCC4)ncnc23)cc1	-0.8%	?	3.98µM*	0.112µM*	0.135µM*	.
CC1(C)CC(=O)c2sc(NC(=O)c3ccccc3)nc2C1	.	12.6µM*	0.447µM*	0.708µM*	1.9µM*	?
O=C(Nc1ccccc1F)c1ccc(CSc2ncccn2)cc1	4.8%	?	3.55µM*	3.55µM*	?	?
CCOc1ccc(Cn2nnc3c(=O)[nH]c(C4CCN(C(=O)c5ccccc5)CC4)nc32)cc1	.	-0.7%	.	.	-11.4%	.
CC(=O)Nc1nnc(Cc2c[nH]c3ccccc23)s1	6.4%	.	-5.0%	4.2%	1.8%	-4.7%
Cn1ccnc1SCC(=O)c1ccc(OC(F)F)cc1	-0.7%	.	?	?	?	?
